# What was measured:
# [1] = target: Platelet-derived growth factor receptor alpha (Homo sapiens) (UniProt P16234); details: at 10 µM
# [2] = target: Platelet-derived growth factor receptor beta (Homo sapiens) (UniProt P09619); details: at 1 µM
# [3] = target: Platelet-derived growth factor receptor beta (Homo sapiens) (UniProt P09619); details: at 10 µM
# [4] = target: T1, 3-phosphoinositide-dependent protein kinase 1 (Homo sapiens) (UniProt O15530); details: at 1 µM
# T1 sequence (whole entry): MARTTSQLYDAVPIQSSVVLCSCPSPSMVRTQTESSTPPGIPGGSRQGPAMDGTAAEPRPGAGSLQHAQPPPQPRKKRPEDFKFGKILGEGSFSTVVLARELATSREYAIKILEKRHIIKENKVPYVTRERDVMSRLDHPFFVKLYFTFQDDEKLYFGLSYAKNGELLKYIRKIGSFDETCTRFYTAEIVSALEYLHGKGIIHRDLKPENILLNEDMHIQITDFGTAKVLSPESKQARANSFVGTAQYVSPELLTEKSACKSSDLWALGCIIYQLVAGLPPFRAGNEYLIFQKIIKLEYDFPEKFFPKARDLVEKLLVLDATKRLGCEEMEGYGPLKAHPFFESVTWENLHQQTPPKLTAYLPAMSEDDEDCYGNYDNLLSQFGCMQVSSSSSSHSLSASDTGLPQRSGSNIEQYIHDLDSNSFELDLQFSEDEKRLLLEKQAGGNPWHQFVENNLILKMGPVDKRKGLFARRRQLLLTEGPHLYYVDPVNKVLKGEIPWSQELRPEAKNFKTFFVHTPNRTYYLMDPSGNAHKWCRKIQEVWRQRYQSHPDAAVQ
# [5] = target: T1, 3-phosphoinositide-dependent protein kinase 1 (Homo sapiens); details: at 10 µM
# [6] = target: cAMP-dependent protein kinase catalytic subunit alpha (Homo sapiens) (UniProt P17612); details: at 1 µM
# [7] = target: RAC-alpha serine/threonine-protein kinase (Homo sapiens) (UniProt P31749); details: at 1 µM
# Chain of RAC-alpha serine/threonine-protein kinase (Homo sapiens) (P31749 whole entry): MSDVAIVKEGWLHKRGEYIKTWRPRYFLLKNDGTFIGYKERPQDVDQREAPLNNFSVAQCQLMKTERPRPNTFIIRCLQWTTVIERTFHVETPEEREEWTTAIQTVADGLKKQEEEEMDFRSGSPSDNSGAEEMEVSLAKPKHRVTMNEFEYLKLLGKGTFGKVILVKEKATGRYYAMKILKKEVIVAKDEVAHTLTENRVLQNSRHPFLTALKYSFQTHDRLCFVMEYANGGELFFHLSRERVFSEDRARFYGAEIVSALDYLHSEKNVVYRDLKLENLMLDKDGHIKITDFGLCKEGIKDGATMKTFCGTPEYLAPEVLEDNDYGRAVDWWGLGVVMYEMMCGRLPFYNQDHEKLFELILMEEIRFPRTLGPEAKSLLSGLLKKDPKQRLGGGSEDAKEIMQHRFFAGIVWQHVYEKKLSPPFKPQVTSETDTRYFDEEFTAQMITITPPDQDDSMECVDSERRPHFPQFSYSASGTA
# [8] = target: RAC-alpha serine/threonine-protein kinase (Homo sapiens) (UniProt P31749); details: at 10 µM
# [9] = target: RAC-gamma serine/threonine-protein kinase (Homo sapiens) (UniProt Q9Y243); details: at 1 µM
# Chain of RAC-gamma serine/threonine-protein kinase (Homo sapiens) (Q9Y243 whole entry): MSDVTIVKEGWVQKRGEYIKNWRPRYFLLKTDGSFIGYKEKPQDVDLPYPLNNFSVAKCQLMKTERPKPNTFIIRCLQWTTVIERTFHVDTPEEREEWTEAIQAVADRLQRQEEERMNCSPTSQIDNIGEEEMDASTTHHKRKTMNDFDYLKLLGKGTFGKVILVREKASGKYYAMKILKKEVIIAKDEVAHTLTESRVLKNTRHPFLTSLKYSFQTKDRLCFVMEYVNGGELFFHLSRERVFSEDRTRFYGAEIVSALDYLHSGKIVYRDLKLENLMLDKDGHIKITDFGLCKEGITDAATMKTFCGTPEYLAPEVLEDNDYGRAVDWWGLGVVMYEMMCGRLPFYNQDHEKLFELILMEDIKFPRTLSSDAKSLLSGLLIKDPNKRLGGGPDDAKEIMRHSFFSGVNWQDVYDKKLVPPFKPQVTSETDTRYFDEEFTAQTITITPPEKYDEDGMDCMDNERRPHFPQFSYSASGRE
# [10] = target: cAMP-dependent protein kinase catalytic subunit alpha (Homo sapiens) (UniProt P17612); details: at 10 µM
# Chain of Platelet-derived growth factor receptor alpha (Homo sapiens) (P16234 whole entry): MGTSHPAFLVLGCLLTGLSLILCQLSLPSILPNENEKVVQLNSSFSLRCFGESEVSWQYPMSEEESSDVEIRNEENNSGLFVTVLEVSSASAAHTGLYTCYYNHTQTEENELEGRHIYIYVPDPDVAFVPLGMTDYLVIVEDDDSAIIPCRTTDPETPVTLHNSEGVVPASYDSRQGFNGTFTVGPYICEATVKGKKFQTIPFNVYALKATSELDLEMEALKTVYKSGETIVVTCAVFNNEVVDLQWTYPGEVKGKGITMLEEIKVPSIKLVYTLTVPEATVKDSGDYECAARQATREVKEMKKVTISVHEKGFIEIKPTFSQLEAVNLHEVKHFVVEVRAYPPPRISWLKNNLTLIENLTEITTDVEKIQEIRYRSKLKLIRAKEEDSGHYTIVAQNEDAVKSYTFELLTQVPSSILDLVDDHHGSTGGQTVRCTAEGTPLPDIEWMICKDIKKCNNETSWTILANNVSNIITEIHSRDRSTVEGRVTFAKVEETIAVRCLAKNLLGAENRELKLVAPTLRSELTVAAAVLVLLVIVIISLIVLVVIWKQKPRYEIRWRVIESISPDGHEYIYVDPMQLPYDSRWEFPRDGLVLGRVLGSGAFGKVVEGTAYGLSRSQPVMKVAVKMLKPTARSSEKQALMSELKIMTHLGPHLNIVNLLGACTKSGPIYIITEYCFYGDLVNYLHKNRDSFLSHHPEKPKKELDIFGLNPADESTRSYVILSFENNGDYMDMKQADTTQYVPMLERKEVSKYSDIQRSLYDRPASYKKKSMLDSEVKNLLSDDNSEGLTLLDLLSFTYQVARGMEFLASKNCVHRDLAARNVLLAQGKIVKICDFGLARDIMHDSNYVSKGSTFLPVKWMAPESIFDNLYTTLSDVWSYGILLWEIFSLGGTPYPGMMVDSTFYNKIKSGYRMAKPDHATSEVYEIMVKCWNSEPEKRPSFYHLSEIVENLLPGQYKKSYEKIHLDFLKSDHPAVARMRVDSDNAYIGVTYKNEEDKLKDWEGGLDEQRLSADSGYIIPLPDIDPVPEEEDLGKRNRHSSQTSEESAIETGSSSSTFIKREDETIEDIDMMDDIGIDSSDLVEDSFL
# Chain of Platelet-derived growth factor receptor beta (Homo sapiens) (P09619 whole entry): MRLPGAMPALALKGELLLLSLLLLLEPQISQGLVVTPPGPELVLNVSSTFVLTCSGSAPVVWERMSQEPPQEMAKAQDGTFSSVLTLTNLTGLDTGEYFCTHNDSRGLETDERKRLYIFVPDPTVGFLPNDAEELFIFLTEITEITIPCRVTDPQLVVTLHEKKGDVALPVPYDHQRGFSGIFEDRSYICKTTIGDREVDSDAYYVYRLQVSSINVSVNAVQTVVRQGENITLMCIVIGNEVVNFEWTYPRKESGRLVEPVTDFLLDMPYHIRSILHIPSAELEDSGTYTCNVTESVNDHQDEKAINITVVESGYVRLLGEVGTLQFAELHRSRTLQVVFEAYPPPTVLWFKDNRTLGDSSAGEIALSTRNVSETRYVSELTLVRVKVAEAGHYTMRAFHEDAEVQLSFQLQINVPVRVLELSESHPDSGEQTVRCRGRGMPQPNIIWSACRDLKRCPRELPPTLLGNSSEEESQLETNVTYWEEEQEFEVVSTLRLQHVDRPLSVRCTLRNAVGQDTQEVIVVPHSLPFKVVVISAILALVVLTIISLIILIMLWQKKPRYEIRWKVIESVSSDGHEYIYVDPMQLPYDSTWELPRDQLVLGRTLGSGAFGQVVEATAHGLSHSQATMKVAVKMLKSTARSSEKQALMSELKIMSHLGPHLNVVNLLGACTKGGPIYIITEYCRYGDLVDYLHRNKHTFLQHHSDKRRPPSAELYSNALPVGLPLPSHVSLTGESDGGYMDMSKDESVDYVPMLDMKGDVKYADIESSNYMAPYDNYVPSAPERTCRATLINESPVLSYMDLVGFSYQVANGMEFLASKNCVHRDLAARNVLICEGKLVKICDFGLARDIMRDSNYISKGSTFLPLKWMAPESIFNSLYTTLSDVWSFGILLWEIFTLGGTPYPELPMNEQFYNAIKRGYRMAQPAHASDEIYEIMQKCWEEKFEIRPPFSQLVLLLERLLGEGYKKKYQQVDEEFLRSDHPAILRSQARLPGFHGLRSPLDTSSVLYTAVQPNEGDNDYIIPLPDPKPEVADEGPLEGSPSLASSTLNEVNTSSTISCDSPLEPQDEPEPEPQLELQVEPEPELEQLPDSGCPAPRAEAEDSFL
structure (smiles),measurement,setting,value
COc1cc2ncnc(Nc3ccc(OCc4ccccc4)cc3)c2cc1OC,residual activity,[1],57%
same,residual activity,[2],106%
same,residual activity,[3],89%
same,residual activity,[4],119%
same,residual activity,[5],114%
same,residual activity,[6],88%
same,residual activity,[7],104%
same,residual activity,[8],122%
same,residual activity,[9],99%
O=C1c2ccccc2-c2nc3nnnn3nc21,residual activity,[1],111%
same,residual activity,[2],120%
same,residual activity,[3],111%
same,residual activity,[4],121%
same,residual activity,[5],116%
same,residual activity,[7],103%
same,residual activity,[8],112%
same,residual activity,[9],117%
O=C1NC(=O)c2cc(Nc3ccc(F)cc3)c(Nc3ccc(F)cc3)cc21,residual activity,[7],101%
same,residual activity,[8],107%
CCn1cnc2c(Nc3cccc(Cl)c3)nc(N[C@@H]3CCCC[C@@H]3N)nc21,residual activity,[1],86%
same,residual activity,[3],76%
same,residual activity,[5],84%
same,residual activity,[9],94%
CN[C@@H]1C[C@H]2O[C@@](C)([C@@H]1OC)n1c3ccccc3c3c4c(c5c6ccccc6n2c5c31)C(=O)NC4,residual activity,[4],1%
same,residual activity,[5],0%
CCCC(=O)Oc1ccc2[nH]c(C(=O)c3cc4ccccc4[nH]3)cc2c1,residual activity,[7],97%
COc1ccc2c(c[n+](C)c3c4cc5c(cc4ccc23)OCO5)c1OC,residual activity,[6],98%
same,residual activity,[10],73%
same,residual activity,[7],98%
same,residual activity,[8],110%
same,residual activity,[9],82%
N/C(=N\[N+](=O)[O-])N/N=C\c1ccc(-c2cccc([N+](=O)[O-])c2)o1,residual activity,[1],54%
same,residual activity,[2],100%
same,residual activity,[3],60%
same,residual activity,[9],77%
COc1cccc(-c2cc(=O)c3ccccc3o2)c1N,residual activity,[7],106%
same,residual activity,[8],109%
COc1cc(OC)c(/C=C2\C(=O)Nc3ccccc32)c(OC)c1,residual activity,[1],69%
same,residual activity,[6],100%
same,residual activity,[10],91%
same,residual activity,[9],103%
CC(C)(C)c1cc(C=C(C#N)C#N)cc(Br)c1O,residual activity,[1],106%
same,residual activity,[2],103%
same,residual activity,[3],103%
same,residual activity,[4],102%
same,residual activity,[7],98%
same,residual activity,[8],102%
same,residual activity,[9],106%
c1ccc(-c2n[nH]cc2-c2ccnc3ccccc23)nc1,residual activity,[7],96%
CC(C)(C)n1nc(Cc2cccc3ccccc23)c2c(N)ncnc21,residual activity,[7],96%
same,residual activity,[8],107%
COc1cc2ncnc(Nc3cccc(Cl)c3)c2cc1OC,residual activity,[7],86%
O=C(CCCc1ccc(-c2ccccc2F)cc1)Nc1ccc(O)cc1,residual activity,[7],103%
same,residual activity,[8],105%
O=[N+]([O-])/C=C/c1ccc2c(c1)OCO2,residual activity,[1],105%
same,residual activity,[2],94%
same,residual activity,[3],97%
same,residual activity,[4],106%
same,residual activity,[5],96%
same,residual activity,[6],124%
same,residual activity,[7],100%
same,residual activity,[8],110%
same,residual activity,[9],125%
CC(C)[C@H](CO)Nc1nc(Nc2cccc(Cl)c2)c2ncn(C(C)C)c2n1,residual activity,[5],97%
Ic1cccc(CSc2nnc(-c3ccncc3)o2)c1,residual activity,[7],116%
CCc1nc(-c2ccc(OC)cc2)[nH]c1-c1ccncc1,residual activity,[1],109%
same,residual activity,[2],110%
same,residual activity,[3],108%
same,residual activity,[4],110%
same,residual activity,[5],101%
same,residual activity,[7],113%
same,residual activity,[8],108%
Cn1nc2c3c(cccc31)C(=O)c1ccccc1-2,residual activity,[7],111%
same,residual activity,[8],108%
O=C1Nc2ccc3ncsc3c2/C1=C/c1c[nH]cn1,residual activity,[1],20%
same,residual activity,[3],29%
same,residual activity,[4],31%
same,residual activity,[5],6%
same,residual activity,[6],25%
same,residual activity,[10],5%
same,residual activity,[7],99%
same,residual activity,[8],106%
COc1ccc(CNC(=O)Nc2ncc([N+](=O)[O-])s2)cc1,residual activity,[7],116%
same,residual activity,[8],106%
COc1cc2ncnc(Nc3ccc(O)c(Br)c3)c2cc1OC,residual activity,[7],107%
same,residual activity,[8],105%
O=c1[nH]c2ccccc2n1C1CCN(Cc2ccc(-c3nc4cc5[nH]cnc5cc4nc3-c3ccccc3)cc2)CC1,residual activity,[1],101%
same,residual activity,[2],108%
same,residual activity,[3],96%
same,residual activity,[4],113%
same,residual activity,[5],120%
same,residual activity,[6],97%
same,residual activity,[10],145%
same,residual activity,[7],98%
same,residual activity,[8],90%
same,residual activity,[9],118%
Nc1nc(Nc2ccc(S(N)(=O)=O)cc2)nn1C(=S)Nc1c(F)cccc1F,residual activity,[7],122%
c1cc(-c2cnn3cc(-c4ccc(OCCN5CCCCC5)cc4)cnc23)ccn1,residual activity,[1],3%
same,residual activity,[2],27%
same,residual activity,[3],4%
same,residual activity,[5],84%
same,residual activity,[6],71%
same,residual activity,[10],32%
C[S+]([O-])c1ccc(-c2nc(-c3ccc(F)cc3)c(-c3ccncc3)[nH]2)cc1 (stereo not drawn),residual activity,[1],108%
same,residual activity,[2],120%
same,residual activity,[3],120%
same,residual activity,[4],117%
same,residual activity,[5],107%
same,residual activity,[6],105%
same,residual activity,[7],102%
same,residual activity,[8],105%
same,residual activity,[9],117%
O=C1NC(=O)/C(=C/c2ccc3c(c2)OC(F)(F)O3)S1,residual activity,[7],102%
same,residual activity,[8],111%
CC(=O)O/N=C1\C(=C2\C(=O)Nc3cc(Br)ccc32)Nc2ccccc21,residual activity,[7],115%
same,residual activity,[8],109%
O=C1NC(=O)/C(=C\c2ccc3nccnc3c2)S1,residual activity,[7],106%
same,residual activity,[8],108%
COc1ccc2c(c1)/C(=C/c1cnc[nH]1)C(=O)N2,residual activity,[1],82%
same,residual activity,[4],76%
same,residual activity,[5],20%
c1ccc(-c2cnc(Nc3ccc(OCCN4CCCC4)cc3)s2)cc1,residual activity,[7],102%
same,residual activity,[8],115%
COC(=O)[C@@]1(O)C[C@H]2O[C@]1(C)n1c3ccccc3c3c4c(c5c6ccccc6n2c5c31)C(=O)NC4,residual activity,[1],8%
same,residual activity,[2],46%
same,residual activity,[3],8%
same,residual activity,[4],-1%
same,residual activity,[5],0%
same,residual activity,[6],7%
same,residual activity,[10],3%
same,residual activity,[7],101%
same,residual activity,[8],37%
same,residual activity,[9],11%
O=C1NC(=O)c2c1c1c3ccccc3n3c1c1c2c2ccccc2n1C1CCC3O1,residual activity,[1],81%
same,residual activity,[2],90%
same,residual activity,[3],86%
same,residual activity,[4],27%
same,residual activity,[5],4%
same,residual activity,[6],70%
same,residual activity,[10],68%
same,residual activity,[9],96%
Cc1cc(Nc2nc(-c3ccccc3)nc3ccccc23)n[nH]1,residual activity,[7],113%
same,residual activity,[8],101%
CN(C)c1ccc(/C=C2\C(=O)Nc3ccccc32)cc1,residual activity,[7],112%
same,residual activity,[8],121%
COc1ccc(C(=O)Nc2sc3c(c2C(N)=O)CCCC3)cc1OC,residual activity,[7],103%
same,residual activity,[8],109%
NCCNc1ncc(C(N)=O)c(Nc2cccc(C(F)(F)F)c2)n1,residual activity,[8],112%
Nc1n[nH]c2nnc(-c3c(-c4ccccc4)nn4ccccc34)cc12,residual activity,[7],111%
same,residual activity,[8],99%
O=C1NC(=O)c2c1c1c3ccccc3[nH]c1c1[nH]c3cc(Br)ccc3c21,residual activity,[7],103%
same,residual activity,[8],106%
O=C(Nc1cccc(Nc2cc(Nc3cccc(C(F)(F)F)c3)ncn2)c1)C1CC1,residual activity,[7],96%
same,residual activity,[8],99%
COc1ccc(OC)c2c(=S)c3ccccc3[nH]c12,residual activity,[7],109%
same,residual activity,[8],104%
O=C(Nc1cccc(Nc2nccc(Nc3cccc(C(F)(F)F)c3)n2)c1)C1CC1,residual activity,[7],103%
same,residual activity,[8],104%
COc1ccc(CNc2nc(N(CCO)CCO)nc3c2ncn3C(C)C)cc1,residual activity,[7],118%
same,residual activity,[8],111%
COc1ccc(Cl)cc1NC(=O)Nc1cc(C)nc2ccccc12,residual activity,[7],95%
same,residual activity,[8],94%
O=c1cc(N2CCOCC2)oc2c1ccc1ccccc12,residual activity,[7],103%
same,residual activity,[8],106%
CCC(=O)Nc1ccc2ncnc(Nc3cccc(Br)c3)c2c1,residual activity,[7],99%
same,residual activity,[8],106%
O=C1Cc2c([nH]c3ccc([N+](=O)[O-])cc23)-c2ccccc2N1,residual activity,[7],104%
same,residual activity,[8],104%
CO[C@@H]1[C@H](N(C)C(=O)c2ccccc2)C[C@H]2O[C@]1(C)n1c3ccccc3c3c4c(c5c6ccccc6n2c5c31)C(=O)NC4,residual activity,[7],97%
same,residual activity,[8],99%
CC#CC(=O)Nc1cc2c(Nc3ccc(F)c(Cl)c3)ncnc2cn1,residual activity,[7],101%
same,residual activity,[8],107%
Oc1c2ccccc2c2c3c(cccc13)N=N2,residual activity,[8],110%
CC[n+]1c(/C=C/N(C)c2ccccc2)n(-c2ccccc2)c2ccc(-c3nc4ccccc4s3)cc21,residual activity,[7],99%
same,residual activity,[8],107%
COc1ccc2c(c1)c(C1=C(c3c[nH]c4ccccc34)C(=O)NC1=O)cn2CCCN(C)C,residual activity,[7],110%
same,residual activity,[8],120%
CNc1cc2c(Nc3cccc(Br)c3)ncnc2cn1,residual activity,[7],98%
same,residual activity,[8],98%
Cn1cc(/C=C2\C(=O)Nc3ccc(S(N)(=O)=O)cc32)c2ccccc21,residual activity,[7],96%
same,residual activity,[8],101%
Nc1ccc2ncnc(NCCc3ccc(Oc4ccccc4)cc3)c2c1,residual activity,[7],110%
same,residual activity,[8],108%
Oc1n[nH]c2nnc(-c3c(-c4ccccc4)nn4ccccc34)cc12,residual activity,[7],105%
same,residual activity,[8],111%
CC(=O)c1ccc(N2CCOCC2)cc1O,residual activity,[7],101%
same,residual activity,[8],111%
Oc1ccc(Nc2nc(-c3ccc(Cl)cc3)cs2)cc1,residual activity,[7],124%
same,residual activity,[8],94%
CC(C)n1cnc2/c(=N/c3cccc(Cl)c3)nc(NCCO)[nH]c21,residual activity,[7],111%
same,residual activity,[8],109%
CO[C@H]1[C@@H](OC)C[C@H](C)[C@@H](OC)C2=CC(=O)C=C(NC(=O)/C(C)=C/C=C/[C@H](OC)[C@@H](OC(N)=O)/C(C)=C/[C@@H]1C)C2=O,residual activity,[7],112%
same,residual activity,[8],114%
Nc1ncnc2c1c(-c1ccc(Oc3ccccc3)cc1)cn2C1CCCC1,residual activity,[7],105%
same,residual activity,[8],111%
N#C/C(=C(\N)Sc1ccc(N)cc1)c1ccccc1C(F)(F)F,residual activity,[7],112%
same,residual activity,[8],108%
Nc1ncnc2[nH]nc(Nc3ccc(F)cc3)c12,residual activity,[7],111%
same,residual activity,[8],109%
CCN(CC)CCCCN1c2ccccc2Oc2ccc(Cl)cc21,residual activity,[7],104%
same,residual activity,[8],104%
Cc1cccc(-c2[nH]c(C(C)(C)C)nc2-c2ccc3c(c2)OCO3)n1,residual activity,[7],100%
same,residual activity,[8],107%
Nc1nc(Nc2ccc(S(N)(=O)=O)cc2)nn1C(=O)c1c(F)cccc1F,residual activity,[7],104%
same,residual activity,[8],103%
O=S(=O)(NCCNC/C=C/c1ccc(Br)cc1)c1cccc2cnccc12,residual activity,[8],22%
CN(C)CCCn1cc(C2=C(c3c[nH]c4ccccc34)C(=O)NC2=O)c2ccccc21,residual activity,[7],103%
same,residual activity,[8],104%

# From ChEMBL document CHEMBL2218924, “A broad activity screen in support of a chemogenomic map for kinase signalling research and drug discovery” (Biochem J, 2013)
